Source: PubChem
Shown are actives, neighbours in structure and some others; about 2.5% of the full set was active somewhere.
Cruzain noTriton: cruzain (T. cruzi) inhibition without detergent. 2.3% of 200,000 active. P25779. purified cruzain, Z-FR-AMC fluorescence, no detergent. Potency, µM, actives largely listed as inhibitors; also: nearly all actives have a fitted effect of over 40% in size
Target sequence (P25779 123-467 limits assumed): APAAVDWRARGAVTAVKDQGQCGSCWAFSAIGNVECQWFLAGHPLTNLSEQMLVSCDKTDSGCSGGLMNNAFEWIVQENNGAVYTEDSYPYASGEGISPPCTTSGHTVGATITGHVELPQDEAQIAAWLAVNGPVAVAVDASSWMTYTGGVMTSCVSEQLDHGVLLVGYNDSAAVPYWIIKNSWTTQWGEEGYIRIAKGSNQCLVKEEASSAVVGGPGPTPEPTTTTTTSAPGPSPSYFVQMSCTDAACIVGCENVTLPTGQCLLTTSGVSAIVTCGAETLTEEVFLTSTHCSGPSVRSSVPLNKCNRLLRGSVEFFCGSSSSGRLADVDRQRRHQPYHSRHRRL
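Detergent-free condition (0.00005% Triton X-100) in acetate buffer pH 5.5 with DTT. 1.5 nM enzyme and compound were pre-mixed 15 min, then 2 uM Z-FR-AMC substrate added; reaction progress from fluorescence change between first and third reads (60 s).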
Cruzain inh Det: blocks cruzain activity in presence of Triton detergent; purified cruzain, Z-FR-AMC fluorescence, 0.01% Triton; Potency, µM, most hits filed as inhibitors; 0.43% of 200,000 active; AID 1478; also: nearly all actives have a fitted effect of over 40% in size
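Compounds were screened in titration against cruzain (1.5 nM) with 0.01% Triton X-100 to counter colloidal aggregation. Activity was the AMC fluorescence increase over 60 s after adding 2 uM Z-FR-AMC at pH 5.5.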
Large screens that a line does not name were inactive. Calls follow the shape of the dose curve; as a rule, active = well fitted curve in the direction sought with a large enough effect; inconclusive = small, poorly fitted or top-dose-only effect, or another doubt; inactive = no such curve, though single readings can be large; an effect the other way counts as inactive or inconclusive.

COC(=O)c1ccc(C2c3c(-c4ccc(Br)cc4)n[nH]c3C(=O)N2c2ccc(Cl)cc2)cc1 (stereo not drawn)	Cruzain noTriton 16µM
COc1ncc2nc(-c3ccccc3)c(=O)n(C[C@H]3CCCO3)c2n1	none
CN1/C(=C\C(=O)COC(=O)CN2C(=O)C3CC=CCC3C2=O)C(C)(C)c2ccccc21 (stereo not drawn)	none
Cc1nc2c(C(=O)NCCc3ccc(Cl)cc3)c[nH]n2c(=O)c1Cc1ccc(Cl)cc1	Cruzain inh Det inconclusive
O=C(Nc1nc(=O)c2ccccc2s1)c1ccc(Cl)cc1	Cruzain noTriton 10µM
CCS(=O)(=O)N1Cc2ccccc2CC1C(=O)Nc1nc2c(C)cccc2s1 (stereo not drawn)	Cruzain noTriton 25µM
O=C(Oc1ccccc1)N1CCC2(CCCN(c3ccccn3)C2)CC1	none
O=C(Nc1ccc2c(c1)CCCN2C(=O)c1cccs1)c1ccccc1Cl	none
COc1ccc(C2=C(C)C(=O)N(Cc3ccc(C(=O)NC(C)c4ccccc4)cc3)S2(=O)=O)cc1 (stereo not drawn)	Cruzain noTriton 16µM
COc1ccc(C2CC(=O)c3c(O)cc(O[C@H]4OC(COC5OC(C)C(O)C(O)[C@@H]5O)C(O)C(O)C4O)cc3O2)cc1O (stereo partly drawn)	none
COc1cc(NC(=O)c2ccc(Cl)cc2Cl)ccc1-c1cc2ccccc2oc1=O	Cruzain noTriton 20µM
Cc1csc(/N=C/c2ccc([N+](=O)[O-])cc2)n1	Cruzain noTriton 20µM
Cc1ccc(Cn2c(C)c(CNCc3ccc(OC(C)C)cc3)c(C(=O)O)c2C)cc1	none
Cc1cccc(-c2noc(-c3cccnc3NCc3ccc(Cl)cc3)n2)c1	none
O=C(CSc1oc(-c2ccco2)nc1S(=O)(=O)c1ccc(Cl)cc1)c1ccc(Cl)cc1	Cruzain noTriton 25µM
COc1cccc(C(=O)Nc2ccc(-c3cn4cccnc4n3)cc2)c1OC	Cruzain noTriton inconclusive
Cc1ccc(NC(=O)C(Cc2ccccc2)NS(=O)(=O)c2cccc3nsnc23)c(C)c1 (stereo not drawn)	none
NS(=O)(=O)c1cc(Br)c(N=Nc2ccc(O)c3ncccc23)c(Br)c1	none
Cc1ccc(-n2ncc3c(NCCc4ccccc4)ncnc32)cc1	none
COc1ccc(C(=O)Nc2nc(-c3ccc([N+](=O)[O-])cc3)c(-c3ccc(OC)cc3)s2)cc1	Cruzain noTriton 10µM
Cc1cc(C)cc(-n2c(SCC(=O)Nc3ccc4c(c3)OCCO4)nc3c([nH]c4ccccc43)c2=O)c1	Cruzain noTriton inconclusive
Cn1c(CCNC(=O)c2ccc(F)cc2)nc2ccccc21	Cruzain noTriton 2.5µM, Cruzain inh Det 11µM
c1ccc2c[n+](Cc3ccnc4ccccc34)ccc2c1	none
CCOC(=O)c1sc(-c2ccc(Br)cc2)cc1N	none
O=C1CS(=O)(=O)C2(C(=O)N(Cc3ccccc3)c3ccccc32)N1c1ccc(F)c(Cl)c1 (stereo not drawn)	Cruzain noTriton 2µM
O=C(CSc1nccn1-c1cccc(Cl)c1)Nc1cccc(C(F)(F)F)c1	none
CC(C)n1cc(/C=C2/NC(=O)N(c3cccc(Cl)c3)C2=O)c2ccccc21	Cruzain noTriton 16µM
CN(C(=O)Cn1nnc(-c2ccc(S(C)(=O)=O)cc2)n1)c1ccccc1	none
CCOc1ccccc1CNC(=O)CCc1cn(Cc2ccc(Cl)cc2)c2ccccc12	none
CCN(CC)CCCNC(=O)c1ccc2c(c1)NC(=O)C(CS(=O)(=O)Cc1ccc(F)cc1Cl)N2 (stereo not drawn)	Cruzain noTriton inconclusive
COc1ccc2c(c1OC)C(Cc1ccccc1)N1CCc3cc4c(cc3C1=C2)OCO4 (stereo not drawn)	none
CC(C)C[C@H](N)c1nnc(SCc2ccc(Cl)cc2Cl)o1	none
COc1ccc(-n2ncc3c2ncn2nc(Cc4ccccc4)nc32)cc1	none
CC(NC(=O)C12CC3CC(CC(C3)C1)C2)C(=O)N/N=C/C1=C(N2CCOCC2)C(=C\c2cccc([N+](=O)[O-])c2)/CC1 (stereo not drawn)	none
O=C(CCS(=O)(=O)c1cc(Br)cc2c1N(C(=O)C1CC1)CC2)N1CCN(c2cccc(C(F)(F)F)c2)CC1	none
C/C(=N/Nc1nc(-c2ccc(Cl)cc2)cs1)c1cccs1	Cruzain noTriton 4µM, Cruzain inh Det inconclusive
CCCCC/C=C\C/C=C\C=C\[C@@H](O)C/C=C\CCCC(=O)O	none
CCCOc1ccc(Oc2nc(NCC(C)C)nc(N3CCOCC3)n2)nn1	none
CCOc1ccccc1CNC(=O)c1ccc(NC(=O)N2CC(C)Sc3ccccc32)cc1 (stereo not drawn)	Cruzain noTriton inconclusive
Cc1cccc(C(=O)Oc2c(Sc3ccccc3)c(C)nn2C(C)(C)C)c1	none
Cc1ccc2c(Cl)cc(Cl)c(OCC(=O)Nc3cccc(S(=O)(=O)N(C)C)c3)c2n1	Cruzain noTriton 13µM
C#CCn1c(=NC(=O)c2ccc(S(=O)(=O)N3CCc4ccccc4C3)cc2)sc2cc(S(N)(=O)=O)ccc21	Cruzain noTriton 10µM
CCS(=O)(=O)N1Cc2ccccc2CC1C(=O)Nc1nnc(SCc2c(Cl)cccc2Cl)s1 (stereo not drawn)	Cruzain noTriton 7.9µM
Cc1ccc(NC(=O)C(Cc2ccccc2)NS(=O)(=O)c2ccc3c(c2)CCC(=O)N3)cc1 (stereo not drawn)	none
Clc1ccc2[nH]c3c(NCCN4CCOCC4)ncnc3c2c1	Cruzain noTriton 16µM, Cruzain inh Det 14µM
